Data taken from PubChem BioAssay (NCATS).
Inconclusive results are not listed. The list shows a part of the results. Calls of active or inactive are those of the source. Unless noted, the call rests on the fitted dose curve; in most records, active means well fitted curve in the direction sought with a large enough effect; inconclusive means small, poorly fitted or top-dose-only effect, or another doubt; inactive means no such curve, though single readings can be large; an effect the other way counts as inactive or inconclusive.

Key:
[1] = qHTS for differential inhibitors of proliferation of Plasmodium falciparum line D10 (AID 1877);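 further: parasites grown with compound for 72 h before DNA staining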; further: potency means the concentration at half of the fitted maximal effect
[2] = qHTS for differential inhibitors of proliferation of Plasmodium falciparum line Dd2 (AID 1882); conditions: Potency: Plasmodium falciparum Dd2 proliferation inhibition; further: nearly all actives have a fitted effect of over 65% in size; further: potency means the concentration at half of the fitted maximal effect
In short: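 SYBR Green DNA fluorescence (ex 485, em 535 nm) after overnight lysis quantifies parasite growth; compound exposure lasted 72 h at 37 C on infected red cells at 2.5% hematocrit, 0.3% parasitemia (final). Artemisinin 0.29 uM and vehicle wells define normalization.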

[3] = qHTS for differential inhibitors of proliferation of Plasmodium falciparum line W2 (AID 1883); conditions: Potency: Plasmodium falciparum W2 proliferation inhibition;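 further: parasites grown with compound for 72 h before lysis and staining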; further: potency means the concentration at half of the fitted maximal effect
[4] = qHTS for differential inhibitors of proliferation of Plasmodium falciparum line HB3 (AID 1886); conditions: Potency: Plasmodium falciparum HB3 proliferation inhibition;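 further: parasites grown with compound for 72 h before SYBR Green readout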; further: potency means the concentration at half of the fitted maximal effect
[5] = qHTS Assay for Modulators of Human Peripheral Myelin Protein 22 (PMP22) Expression/Activity (AID 1967; active means well fitted curve in the direction sought with a large enough effect in the signal ratio; the % refers to the signal ratio)
In short: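 MSC80 mouse Schwann cells stably carrying Pmp22 promoter–green click beetle luciferase plus EF-alpha–red luciferase control were dosed for 24h at 37 °C. Dual-colour luminescence was filter-overlap corrected; %Activity came from green/red ratio versus untreated cells.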

[6] = target: Ferritin light chain (Equus caballus) (UniProt P02791); experiment: qHTS Validation Assay for Identification of Novel General Anesthetics (AID 2323); further: series mostly up to about 77 µM
Sequence of Ferritin light chain (Equus caballus) (P02791 2-175 limits assumed): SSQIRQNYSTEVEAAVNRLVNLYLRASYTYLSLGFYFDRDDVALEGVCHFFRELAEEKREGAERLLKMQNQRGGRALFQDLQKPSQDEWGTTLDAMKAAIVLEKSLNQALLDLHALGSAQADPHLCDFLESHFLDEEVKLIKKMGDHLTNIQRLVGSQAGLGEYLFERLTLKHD
In short: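 Competitive displacement of profluorescent 1-aminoanthracene (1-AMA, 50% saturated solution in PBS) from 10 uM horse-spleen apoferritin. Compounds incubated 10 min at room temperature; fluorescence read at 380 nm excitation/535 nm emission, normalized to free 1-AMA and complex, fitted with four-parameter Hill equation.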

[7] = target: ATP-dependent DNA helicase Q1 (Homo sapiens) (UniProt P46063); experiment: qHTS Validation Assay for Inhibitors of RecQ-Like Dna Helicase 1 (RECQ1) (AID 2353); further: potency means the concentration at half of the fitted maximal effect
Sequence of ATP-dependent DNA helicase Q1 (Homo sapiens) (P46063 whole entry, looked up): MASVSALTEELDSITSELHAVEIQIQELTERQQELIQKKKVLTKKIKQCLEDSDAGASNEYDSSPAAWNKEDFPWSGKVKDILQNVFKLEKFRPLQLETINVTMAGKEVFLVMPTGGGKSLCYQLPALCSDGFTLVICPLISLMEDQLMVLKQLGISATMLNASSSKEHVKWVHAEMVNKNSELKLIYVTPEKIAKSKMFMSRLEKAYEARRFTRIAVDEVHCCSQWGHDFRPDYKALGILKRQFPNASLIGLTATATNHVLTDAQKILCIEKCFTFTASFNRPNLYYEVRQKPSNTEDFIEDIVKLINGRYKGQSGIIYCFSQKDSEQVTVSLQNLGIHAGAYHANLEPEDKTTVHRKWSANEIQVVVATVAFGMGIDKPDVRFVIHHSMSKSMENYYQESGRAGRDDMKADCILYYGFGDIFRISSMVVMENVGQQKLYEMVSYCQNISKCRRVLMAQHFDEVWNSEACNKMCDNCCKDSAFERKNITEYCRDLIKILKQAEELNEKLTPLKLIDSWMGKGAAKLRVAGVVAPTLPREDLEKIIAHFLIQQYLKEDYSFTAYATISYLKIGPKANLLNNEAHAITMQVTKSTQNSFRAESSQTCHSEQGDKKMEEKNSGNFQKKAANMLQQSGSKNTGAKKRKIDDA
In short: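 RECQ1T1 50 nM; forked duplex (20 bp + 30-nt ss tails) 200 nM, ATP 2 mM final; pH 8.0, 2 mM MgCl2, 2.5 ug/ml poly(dI-dC); 15 min compound preincubation; discontinuous kinetic read over 2 h at RT.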

[8] = target: RecQ-like DNA helicase BLM (Homo sapiens) (UniProt P54132); experiment: qHTS Validation Assay for Inhibitors of Bloom's syndrome helicase (BLM) (AID 2364)
Sequence of RecQ-like DNA helicase BLM (Homo sapiens) (P54132 whole entry, looked up): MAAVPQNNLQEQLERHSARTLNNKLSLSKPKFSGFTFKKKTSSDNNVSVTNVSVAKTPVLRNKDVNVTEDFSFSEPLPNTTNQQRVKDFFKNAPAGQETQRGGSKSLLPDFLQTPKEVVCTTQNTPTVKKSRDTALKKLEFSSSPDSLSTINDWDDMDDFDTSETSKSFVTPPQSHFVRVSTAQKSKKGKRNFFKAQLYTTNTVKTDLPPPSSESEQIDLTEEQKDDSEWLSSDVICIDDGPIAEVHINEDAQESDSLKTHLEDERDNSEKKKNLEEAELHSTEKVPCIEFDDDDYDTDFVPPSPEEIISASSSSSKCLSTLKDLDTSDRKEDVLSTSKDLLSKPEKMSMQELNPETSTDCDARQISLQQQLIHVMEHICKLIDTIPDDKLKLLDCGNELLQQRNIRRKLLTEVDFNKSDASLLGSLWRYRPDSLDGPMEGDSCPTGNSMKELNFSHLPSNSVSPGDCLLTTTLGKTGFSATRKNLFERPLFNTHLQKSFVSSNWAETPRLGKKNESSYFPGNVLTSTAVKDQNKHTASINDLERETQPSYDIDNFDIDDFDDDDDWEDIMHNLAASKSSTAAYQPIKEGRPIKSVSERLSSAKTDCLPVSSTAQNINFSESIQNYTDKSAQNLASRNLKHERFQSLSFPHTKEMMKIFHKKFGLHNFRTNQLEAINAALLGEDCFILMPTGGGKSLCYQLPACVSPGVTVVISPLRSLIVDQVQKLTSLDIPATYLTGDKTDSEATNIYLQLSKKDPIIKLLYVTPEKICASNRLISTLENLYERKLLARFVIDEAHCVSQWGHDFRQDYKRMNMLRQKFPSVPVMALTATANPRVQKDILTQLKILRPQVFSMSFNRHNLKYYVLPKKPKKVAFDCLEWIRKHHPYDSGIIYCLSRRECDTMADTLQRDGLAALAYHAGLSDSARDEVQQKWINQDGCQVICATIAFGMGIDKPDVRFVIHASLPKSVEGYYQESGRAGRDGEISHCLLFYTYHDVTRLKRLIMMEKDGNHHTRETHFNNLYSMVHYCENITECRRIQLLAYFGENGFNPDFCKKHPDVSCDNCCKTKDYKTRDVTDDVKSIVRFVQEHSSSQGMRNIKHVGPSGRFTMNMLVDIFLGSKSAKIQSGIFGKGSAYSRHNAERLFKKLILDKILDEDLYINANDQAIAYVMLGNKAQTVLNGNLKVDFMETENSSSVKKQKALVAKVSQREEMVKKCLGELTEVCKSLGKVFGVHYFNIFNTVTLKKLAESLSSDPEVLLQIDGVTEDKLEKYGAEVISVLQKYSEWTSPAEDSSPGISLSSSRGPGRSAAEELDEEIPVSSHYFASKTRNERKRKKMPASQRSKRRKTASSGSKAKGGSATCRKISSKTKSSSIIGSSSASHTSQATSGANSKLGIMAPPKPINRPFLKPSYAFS
In short: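 50 nM BLM preincubated 15 min at room temperature with compound in pH 8.0 Tris buffer containing 2.5 ug/ml poly(dI-dC); started with 200 nM TAMRA/BHQ-2 forked duplex and 2 mM ATP (final). Unwinding read as TAMRA fluorescence increase, two reads 2 h apart.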

[9] = target: Endonuclease 4 (Escherichia coli (strain K12)) (UniProt P0A6C1); experiment: Counterscreen for APE1 Inhibitors: qHTS Assay for Inhibitors of Endonuclease IV (AID 2565)
From the text: Assay Provider: David M. Wilson, III, National Institute on Aging, NIH
Screening Center PI: Austin, C.P.
Screening Center: NIH Chemical Genomics Center [NCGC]
Escherichia coli endonuclease IV (Endo IV) is the key member of the AP endonuclease superfamily that catalyzes the cleavage of damaged DNA backbone immediately 5' of an AP site. E. coli EndoIV has the same functional activities as human APE1 but has no sequence or structural homology to the human protein. Herein, we utilize E. coli EndoIV to counter screen compound libraries as part of a high-throughput campaign for APE1 inhibitor identification. […]
Inhibition of APE1 activity was screened by utilizing double-stranded short substrate containing tetrahydrofuran (THF) abasic site labeled with rhodamine-type fluorophore (TAMRA) at the 5'-end and with non-fluorescent Black Hole Quencher-2 (BHQ-2) at the opposing 3'-end. An increase in the fluorescence intensity due to incision of the abasic site by APE1 was used to measure the enzyme activity. […]
Three uL of enzyme were dispensed to 1536-well Greiner black solid bottom plates. […] The plates were immediately transferred into ViewLux High-throughput CCD imager (Perkin-Elmer) in order to measure the reaction progress in kinetic mode (three reads every 60 seconds) using 525 nm excitation and 598 nm emission fluorescence protocol. […]

Measured: Potency

CC(C)C[C@H](NC(=O)C1OC1C(=O)O)C(=O)NCCCCN=C(N)N (some centres undefined)
inactive: [5] | [6] | [7]
active: [1] 3.55 µM | [2] 6.31 µM | [3] 2.51 µM | [4] 2.51 µM

CCCc1c(OCCCOc2ccc(OCC(=O)O)cc2)ccc(C(C)=O)c1O
inactive: [1] | [2] | [3] | [4] | [5] | [6] | [7]

CC(N)(C(=O)O)c1ccc(C(=O)O)cc1 (centres undefined)
inactive: [1] | [2] | [3] | [4] | [5] | [6] | [7]

O=C(O)c1cc(=O)cc(C(=O)O)[nH]1
inactive: [1] | [2] | [3] | [4] | [5] | [6] | [7]

CN[C@H](CC(=O)O)C(=O)O
inactive: [1] | [2] | [3] | [4] | [5] | [6] | [7] | [8]

COc1cc(CC(=O)O)ccc1O
inactive: [1] | [2] | [3] | [4] | [5] | [6] | [7] | [8]

O=C(O)C1=CCNCC1
inactive: [1] | [2] | [3] | [4] | [5] | [6] | [7]

CCCCCC(O)CCCC(=O)O (centres undefined)
inactive: [1] | [2] | [3] | [4] | [5] | [6] | [7] | [8]

CC(=O)NCCc1c[nH]c2ccc(O)cc12
inactive: [1] | [2] | [3] | [4] | [5] | [6] | [7]

Cn1ccnc1
inactive: [1] | [2] | [3] | [4] | [5] | [6] | [7] | [8]

N=C(N)c1ccccc1
inactive: [1] | [2] | [3] | [4] | [5] | [6] | [7]

CC(N)(Cc1ccc(O)cc1)C(=O)O (centres undefined)
inactive: [1] | [2] | [3] | [4] | [5] | [6] | [8]
active: [7] 11.2 µM

O=C(O)C1=CCCNC1
inactive: [1] | [2] | [3] | [4] | [5] | [6] | [7]

OCC1NCC(O)C(O)C1O (centres undefined)
inactive: [1] | [2] | [3] | [4] | [5] | [6] | [7] | [8]

NC/C=C\C(=O)O
inactive: [1] | [2] | [3] | [4] | [5] | [6] | [7]

O=C(O)/C=C/c1cnc[nH]1
inactive: [1] | [2] | [3] | [4] | [5] | [6] | [7]

COc1ccc2c(c1)CCC1C2CC[C@@]2(C)C1CC[C@@H]2NCCCCCCN1C(=O)C=CC1=O (some centres undefined)
inactive: [1] | [2] | [3] | [4] | [5] | [6] | [7] | [8]

NC(C(=O)N[C@@H]1C(=O)N2C(C(=O)O)=C(Cl)CS[C@H]12)c1ccccc1 (some centres undefined)
inactive: [1] | [2] | [3] | [4] | [5] | [6] | [7]

CNc1cc(NS(=O)(=O)c2ccc(N)cc2)nc(NC)n1
inactive: [1] | [2] | [3] | [4] | [5] | [6] | [7]

O=[N+]([O-])c1cccc2cn[nH]c12
inactive: [1] | [2] | [3] | [4] | [5] | [6] | [7]

NC1(C(=O)O)CCCCC1
inactive: [1] | [2] | [3] | [4] | [5] | [6] | [7]

C[C@@]1(C2CCCC2)Cc2cc(OCC(=O)O)c(Cl)c(Cl)c2C1=O
inactive: [1] | [2] | [3] | [4] | [5] | [6] | [7]

COc1cc(C(O)CO)ccc1O (centres undefined)
inactive: [1] | [2] | [3] | [4] | [5] | [6] | [7] | [8]

COc1cc(C(O)C(=O)O)ccc1O (centres undefined)
inactive: [1] | [2] | [3] | [4] | [5] | [6] | [7]

COc1ccc(-c2ccc(N)[n+](CCCC(=O)O)n2)cc1
inactive: [1] | [2] | [3] | [4] | [5] | [6] | [7] | [8]

O=C(O)c1cccnc1C(=O)O
inactive: [1] | [2] | [3] | [4] | [5] | [6] | [7]

N[C@@H](CS(=O)O)C(=O)O
inactive: [1] | [2] | [3] | [4] | [5] | [6] | [7] | [8]

C=C(C)C1CC=C(C(=O)O)CC1 (centres undefined)
inactive: [1] | [2] | [3] | [4] | [5] | [6] | [7] | [8]

NCCS(=O)O
inactive: [1] | [2] | [3] | [4] | [5] | [6] | [7]

CC(C)(C)NCC(O)COc1cccc2[nH]c(=O)[nH]c12 (centres undefined)
inactive: [1] | [2] | [3] | [4] | [5] | [6] | [7] | [8]

O=C(O)[C@H]1NCCC[C@H]1C(=O)O
inactive: [1] | [2] | [3] | [4] | [5] | [6] | [7]

NCCC1CCCC(CCN)N1 (centres undefined)
inactive: [1] | [2] | [3] | [4] | [5] | [6] | [7] | [8]

N[C@H](C(=O)O)c1cc(O)cc(O)c1
inactive: [1] | [2] | [3] | [4] | [5] | [6] | [7]

CO/N=C(\C(=O)N[C@@H]1C(=O)N2C(C(=O)O)=C(CSc3nc(=O)c(O)nn3C)CSC12)c1csc(N)n1 (some centres undefined)
inactive: [1] | [2] | [3] | [4] | [5] | [6]

NCC(O)(CS(=O)(=O)O)c1ccc(Cl)cc1 (centres undefined)
inactive: [1] | [2] | [3] | [4] | [5] | [6] | [7]

N[C@@H](Cc1ccc(O)c(I)c1)C(=O)O
inactive: [1] | [2] | [3] | [4] | [5] | [6] | [7]

Cc1nc(N=Nc2ccc(S(=O)(=O)O)cc2S(=O)(=O)O)c(COP(=O)(O)O)c(C=O)c1O
inactive: [1] | [2] | [3] | [4] | [5] | [6] | [7] | [8]

CSC(N)=NCCC[C@H](N)C(=O)O
inactive: [1] | [2] | [3] | [4] | [5] | [6] | [7] | [8]

NCC(O)C1CCCCCCC1 (centres undefined)
active: [2] 8.91 µM | [3] 3.16 µM
inactive: [1] | [4] | [6] | [7]

C#CCn1c(=O)c2c(ncn2C)n(C)c1=O
inactive: [1] | [2] | [3] | [4] | [5] | [7]

CCN1C(=O)C=CC1=O
inactive: [1] | [2] | [3] | [4] | [6] | [7]

CC(=O)C(C)=O
inactive: [1] | [2] | [3] | [4] | [5] | [6] | [7] | [8]

Cc1cccc(C)c1OCC(N)C(C)C (centres undefined)
active: [2] 4.47 µM | [3] 0.708 µM
inactive: [1] | [4] | [5] | [7]

N#CC(=C(\N)Sc1ccccc1N)/C(C#N)=C(/N)Sc1ccccc1N
inactive: [5] | [7]
active: [1] 2 µM | [2] 7.08 µM | [3] 2.82 µM | [4] 4.47 µM

CCCCCCCCCCCCCCSCC(=O)O
inactive: [1] | [2] | [3] | [4] | [5] | [7]

CC1C(=O)N(C)C(=O)c2nc[nH]c21 (centres undefined)
inactive: [1] | [2] | [3] | [4] | [5] | [7]

CCN(CC)CCOC(=O)c1cc(Cl)c(N)cc1OC
inactive: [1] | [2] | [3] | [4] | [5] | [7] | [8]

NC1CCN(O)C1=O (centres undefined)
inactive: [1] | [2] | [3] | [4] | [5] | [6] | [7] | [8] | [9]

N[C@@H](CCCC(=O)O)C(=O)O
inactive: [1] | [2] | [3] | [4] | [5] | [7]

O=[N+]([O-])c1cccc2c(Br)[nH]nc12
inactive: [1] | [2] | [3] | [4] | [5] | [7]

NC1C=CC=C(C(=O)O)C1 (centres undefined)
inactive: [1] | [2] | [3] | [4] | [6] | [7]

C=CCN1CCc2cc(O)c(O)cc2C(c2ccccc2)C1 (centres undefined)
active: [1] 11.2 µM | [2] 12.6 µM | [3] 7.94 µM | [4] 11.2 µM
inactive: [6] | [7]

N[C@H](C(=O)O)[C@H](O)C(=O)O
inactive: [1] | [2] | [3] | [4] | [6] | [7]

COc1ccc(CCN(C)CCc2ccc(OC)c(OC)c2)cc1OC
inactive: [1] | [2] | [4] | [6] | [7]
active: [3] 14.1 µM

CSC(=N)N
inactive: [1] | [2] | [3] | [4] | [5] | [7]

O=c1cc(O)cc(/C=C/c2ccc(O)c(O)c2)o1
inactive: [2] | [6] | [7]
active: [1] 11.2 µM | [3] 11.2 µM | [4] 11.2 µM
